PMC5540273 (PLoS ONE, 2017)
Where “and” joins values, the source holds several entries; their conditions need not be identical. Equal entries are not always repeated. Where two headings read alike, the source gives them in different places.

Columns and labels:
CAMK2D = conditions: concentration: 1 μM, replicates: in singlicate; n = 1
CAMK2G = conditions: concentration: 1 μM, replicates: in singlicate, n = 1
CAMK4 = conditions: concentration: 1 μM, replicates: in singlicate; n = 1
CAMKK1 = conditions: concentration: 1 μM, replicates: in singlicate; n = 1
CAMKK2 = conditions: concentration: 1 μM, replicates: in singlicate; n = 1
CASK = conditions: concentration: 1 μM, replicates: in singlicate; n = 1
CDC2L1 = tested on: T1, CDC2L1; conditions: concentration: 1 μM, replicates: in singlicate; n = 1
T1 construct: gene CDK11B

CDC2L2 = conditions: concentration: 1 μM, replicates: in singlicate, n = 1
CDC2L5 = tested on: T2, CDC2L5; conditions: concentration: 1 μM, replicates: in singlicate, n = 1
T2 construct: gene CDK13

CDK11 = tested on: T3, CDK11; conditions: concentration: 1 μM, replicates: in singlicate, n = 1
T3 construct: gene CDK19

CDK2 = conditions: concentration: 1 μM, replicates: in singlicate; n = 1
CDK3 = conditions: concentration: 1 μM, replicates: in singlicate, n = 1
CDK4-cyclinD1 = conditions: concentration: 1 μM, replicates: in singlicate; n = 1
CDK4-cyclinD3 = conditions: concentration: 1 μM, replicates: in singlicate; n = 1
CDK4 = conditions: concentration: 1 μM, replicates: in singlicate, n = 1
CDK5 = conditions: concentration: 1 μM, replicates: in singlicate; n = 1
CDK7 = conditions: concentration: 1 μM, replicates: in singlicate, n = 1
CDK8 = conditions: concentration: 1 μM, replicates: in singlicate, n = 1
CDK9 = conditions: concentration: 1 μM, replicates: in singlicate; n = 1
CDKL1 = conditions: concentration: 1 μM, replicates: in singlicate, n = 1
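Also: KINOMEscan kinase panel screen.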

C[C@@H]1CCN(C(=O)CO)C[C@@H]1N(C)c1ncnc2[nH]ccc12
%Inh (CAMK2D): 0% | %Inh (CAMK2G): 13% | %Inh (CAMK4): 20% | %Inh (CAMKK1): 4% | %Inh (CAMKK2): 11% | %Inh (CASK): 0% | %Inh (CDC2L1): 0% | %Inh (CDC2L2): 0% | %Inh (CDC2L5): 0% | %Inh (CDK11): 6% | %Inh (CDK2): 0% | %Inh (CDK3): 0% | %Inh (CDK4-cyclinD1): 0% | %Inh (CDK4-cyclinD3): 0% | %Inh (CDK4): 0% | %Inh (CDK5): 4% | %Inh (CDK7): 20% | %Inh (CDK8): 0% | %Inh (CDK9): 9% | %Inh (CDKL1): 12%

COc1ccc(NC(=O)c2ccc(-c3cc(-c4nnc(C)o4)ccc3C)cc2)cc1 [GW595885]
%Inh (CAMK2D): 0% | %Inh (CAMK2G): 8% | %Inh (CAMK4): 0% | %Inh (CAMKK1): 0% | %Inh (CAMKK2): 0% | %Inh (CASK): 21% | %Inh (CDC2L1): 0% | %Inh (CDC2L2): 0% | %Inh (CDC2L5): 0% | %Inh (CDK11): 0% | %Inh (CDK2): 0% | %Inh (CDK3): 22% | %Inh (CDK4-cyclinD1): 14% | %Inh (CDK4-cyclinD3): 0% | %Inh (CDK4): 0% | %Inh (CDK5): 0% | %Inh (CDK7): 0% | %Inh (CDK8): 9% | %Inh (CDK9): 0% | %Inh (CDKL1): 0%

Nc1n[nH]c2nnc(-c3ccccc3)cc12 [SB-517389]
%Inh (CAMK2D): 2% | %Inh (CAMK2G): 0% | %Inh (CAMK4): 0% | %Inh (CAMKK1): 0% | %Inh (CAMKK2): 0% | %Inh (CASK): 18% | %Inh (CDC2L1): 0% | %Inh (CDC2L2): 0% | %Inh (CDC2L5): 0% | %Inh (CDK11): 0% | %Inh (CDK2): 0% | %Inh (CDK3): 20% | %Inh (CDK4-cyclinD1): 0% | %Inh (CDK4-cyclinD3): 22% | %Inh (CDK4): 0% | %Inh (CDK5): 0% | %Inh (CDK7): 0% | %Inh (CDK8): 0% | %Inh (CDK9): 21% | %Inh (CDKL1): 0%

COc1ccc(-c2nc3n(c2-c2ccncc2)CCC3)cc1 [SKF-104493]
%Inh (CAMK2D): 0% | %Inh (CAMK2G; 1 µM): 0% and 2% | %Inh (CAMK4): 0% | %Inh (CAMKK1): 0% | %Inh (CAMKK2): 0% | %Inh (CASK): 0% | %Inh (CDC2L1): 0% | %Inh (CDC2L2; 1 µM): 6% and 13% | %Inh (CDC2L5; 1 µM): 18% and 0% | %Inh (CDK11; 1 µM): 5% and 7% | %Inh (CDK2): 0% | %Inh (CDK3; 1 µM): 0% and 4% | %Inh (CDK4-cyclinD1): 0% | %Inh (CDK4-cyclinD3): 0% | %Inh (CDK4; 1 µM): 44% and 0% | %Inh (CDK5): 0% | %Inh (CDK7; 1 µM): 15% and 6% | %Inh (CDK8; 1 µM): 5% and 9% | %Inh (CDK9): 0% | %Inh (CDKL1; 1 µM): 11% and 6%

CCn1c(-c2ccncc2)nc2cnccc21 [SB-735216]
%Inh (CAMK2D): 0% | %Inh (CAMK2G): 0% | %Inh (CAMK4): 0% | %Inh (CAMKK1): 0% | %Inh (CAMKK2): 4% | %Inh (CASK): 5% | %Inh (CDC2L1): 9% | %Inh (CDC2L2): 0% | %Inh (CDC2L5): 28% | %Inh (CDK11): 18% | %Inh (CDK2): 5% | %Inh (CDK3): 1% | %Inh (CDK4-cyclinD1): 0% | %Inh (CDK4-cyclinD3): 0% | %Inh (CDK4): 45% | %Inh (CDK5): 0% | %Inh (CDK7): 6% | %Inh (CDK8): 0% | %Inh (CDK9): 0% | %Inh (CDKL1): 12%
